# Many of the other results were omitted from the sample, so hits are more common in it than they were.
# Cycloheximide cs – affects cycloheximide protein synthesis inhibition readout, counter-screen; 12% of 300,000 active; max response, %; cell reporter, cycloheximide protein synthesis inhibition counterscreen; in the data active = max response mostly above about 13%, no sharp cut-off; inactive = mostly below about 14%; note: read at 38.3 µM for the half of the compounds with a filed dose; 0% is about no effect
# Shiga inhibitor – Shiga toxin inhibition; Vero cells, Shiga toxin protein synthesis inhibition reporter; inhibition, % at 38.7 µM; 9.2% of 290,000 active; in the data active = inhibition mostly above about 28%, no sharp cut-off; inactive = mostly below about 43%; note: 0% is about no effect
# LmPK inh – blocks Leishmania mexicana pyruvate kinase activity; Q27686; 0.37% of 290,000 active; Potency, µM (highest dose often 57.5 µM), without a hit: at the highest dose activity change, negative = inhibition, most hits filed as inhibitors; purified LmPK, Kinase-Glo ATP luminescence, 1 h; note: potency is the fitted concentration of half-maximal effect; % is set by controls: 0 for no effect and ±100 for the full control effect
#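 Kinase-Glo luminescence read after 1 h RT reaction of 0.1 nM LmPK with 0.5 mM PEP and 0.1 mM ADP. Activity scaled between uninhibited and enzyme-free controls.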
# TbPYK inhibitor – T. brucei pyruvate kinase inhibition | 0.12% of 410,000 active | Q57TT1 | Potency, µM (highest dose often 76.8 µM), for the others: at the highest dose activity, negative = inhibition, actives largely listed as inhibitors | TbPYK enzyme, Kinase-Glo Plus ATP luminescence, 45 min | AID 624173; note: potency is the fitted concentration of half-maximal effect; % is set by controls: 0 for no effect and ±100 for the full control effect; nearly all actives have a fitted effect of over 50% in size
#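 Luminescence from Kinase-Glo Plus, added after a 45-minute room-temperature reaction, served as the end-point read-out. The enzyme and substrate were preincubated with compound before ADP (130 uM final) initiated turnover. Concentration-effect curves came from normalized qHTS data.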
# FBPA Giardia inh – blocks Giardia fructose-bisphosphate aldolase activity. purified Giardia FBPA. Potency, µM (doses to about 59.6 µM), for inactives: at the top dose activity, negative = inhibition, actives largely listed as inhibitors. 0.71% of 290,000 active. AID 2451; note: potency is the fitted concentration of half-maximal effect; % is set by controls: 0 for no effect and ±100 for the full control effect; nearly all actives have a fitted effect of over 55% in size
# Target sequence (A8B2U2 whole entry, looked up): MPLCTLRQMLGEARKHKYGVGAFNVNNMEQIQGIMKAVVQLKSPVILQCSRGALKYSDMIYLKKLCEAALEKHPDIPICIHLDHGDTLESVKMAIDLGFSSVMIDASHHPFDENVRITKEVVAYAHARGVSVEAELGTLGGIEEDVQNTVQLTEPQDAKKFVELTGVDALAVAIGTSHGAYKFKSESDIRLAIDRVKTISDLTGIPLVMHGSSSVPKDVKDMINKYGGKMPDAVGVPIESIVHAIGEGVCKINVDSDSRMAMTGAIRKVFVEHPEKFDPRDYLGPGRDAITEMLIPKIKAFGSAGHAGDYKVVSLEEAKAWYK
#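 Giardia FBPA (40 nM reagent) was preincubated 10 min at RT with compound (up to 57.5 uM final), then substrate plus GAPDH/TPI/NAD/arsenate coupling system with diaphorase/resazurin was added; resorufin fluorescence (525/598 nm) was read after 20 min.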
# Sm TGR inh – S. mansoni TGR enzyme inhibition; purified TGR, DTNB reduction, TNB absorbance 405 nm; Q962Y6; AID 485364; 3% of 360,000 active; Potency, µM (top dose mostly 114 µM), without a hit: at the highest dose activity change, negative = inhibition, hits mostly inhibitors; note: potency is the fitted concentration of half-maximal effect; % is set by controls: 0 for no effect and ±100 for the full control effect; nearly all actives have a fitted effect of over 60% in size
#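 First, TGR (20 nM dispensed) and NADPH were mixed with compound. Second, a 15 min room-temperature incubation followed. Third, further NADPH and then DTNB were added to start the reaction. Finally, TNB absorbance was monitored kinetically.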
# Starred values were filed as active, the others as inactive; ? = inconclusive; nt = not tested or not shown; + = active, no number; [ ] = dose if it differs, or a comment. Unless noted, calls come from the whole dose curve; as a rule, active = well fitted curve in the direction sought with a large enough effect; inconclusive = small, poorly fitted or top-dose-only effect, or another doubt; inactive = no such curve, though single readings can be large; an effect the other way counts as inactive or inconclusive.
SMILES,Cycloheximide cs,Shiga inhibitor,LmPK inh,TbPYK inhibitor,FBPA Giardia inh,Sm TGR inh
CCN(CC(=O)NC(C)(C)C)C(=O)COc1c(Cl)cc(Cl)c2ccc(C)nc12,2.7,-5.4,-1.8%,-2.2%,-16.5%,15.8µM*
Cc1ccc(-c2cc(C(=O)NCc3cccnc3)no2)cc1,53.3*,49.7*,-0.2%,0.8%,3.1%,-16.5%
Cc1ccc([C@@H]2CC(=O)[C@@H]3CN(S(=O)(=O)c4ccc(C)cc4)[C@H](c4ccc(Cl)cc4)C[C@@H]3N2S(=O)(=O)c2ccc(C)cc2)cc1,nt,nt,nt,-11.7%,nt,nt
O=[N+]([O-])c1ccc(Sc2nccn2Cc2ccccc2)c([N+](=O)[O-])c1,-3.2,-5.9,10.7%,-2.4%,nt,28.2µM*
COc1ccccc1C(=O)Nc1ccccc1C(=O)OCc1cc(=O)n2ccsc2n1,nt,nt,nt,1.5%,nt,0.8%
CSc1ncccc1C(=O)OCc1ccccc1F,21.8*,66.5*,-11.2%,-4.2%,7.9%,19.1%
Cc1ccc(N=c2c([N+](=O)[O-])nn(-c3ccc4c(c3)OCCO4)n2O)c(Cl)c1,34.6*,88.7*,-8.6%,nt,-7.8%,4.47µM*
O=C(Nc1ccc(S(=O)(=O)N2CCCC2)cc1)c1ccc(Br)o1,-3.0,28.7,0.8%,-2.6%,-2.0%,1.9%
Fc1cccc(C[n+]2csc3ccccc32)c1,2.4,9.1,0.5%,?,-24.5%,-31.9%
O=C(NCCc1c[nH]c2ccccc12)c1cc2sccc2n1Cc1ccccc1,-1.7,-3.8,5.4%,2.2%,-6.5%,-23.3%
Cc1ccc(-c2cc3nc(-c4ccccc4)cc(N)n3n2)cc1,37.6*,81.7*,0.7%,-2.9%,-1.4%,-3.5%
Cc1cc(N/C=C/C(=O)c2ccccc2)ccc1Br,36.5*,56.1*,-9.2%,-2.7%,-0.2%,-5.6%
O=C(Nc1ccc2c(c1)OCO2)c1ccc(Br)o1,47.8*,69.1*,22.4µM*,-3.9%,-10.0%,0.0%
C=CCSc1nnc2c(n1)OC(c1ccco1)Nc1ccccc1-2 (configuration not stated),40.2*,+,-3.2%,3.1%,?,-32.8%
Nc1ccc(Cl)cc1,nt,nt,nt,-3.1%[157 µM],nt,nt
COCCn1c(C)cc(C(=O)CSc2cc(C)c3ccc(OC)cc3n2)c1C,18.2*,33.6,3.4%,-5.6%,-2.1%,-9.4%
Cc1nn(-c2ccccc2)c(C)c1/C=C1\C(=O)N(C)C(=S)N1C,16.3,-9.0,3.3%,8.1%,7.2%,-6.4%
COc1ccc(NC(=O)c2ccccc2-c2ccccc2)cc1,-7.1,17.8,5.0%,1.0%,-0.8%,0.4%
Oc1c(Cl)cc(Cl)cc1CN1CCN(Cc2ccccc2)CC1,20.1*,27.8,-2.5%,-13.1%,-13.3%,-0.5%
Cc1ccc(-n2nc3c(=O)n(C(C)C(=O)NCc4ccc(OC(C)C)cc4)nc(C)c3c2C)cc1 (configuration not stated),nt,nt,nt,2.3%,nt,-14.1%
Cc1cccc(N2CCN(C(=O)CCNS(=O)(=O)c3cccs3)CC2C)c1 (configuration not stated),15.6*,65.5*,-3.0%,3.7%,-2.6%,-2.3%
Cc1c(C(=O)N2CCOCC2)sc2ncnc(N3CCc4ccccc4C3)c12,1.9,-5.3,1.1%,-3.9%,-1.0%,-2.5%
Cc1occc1C(=O)NNC(=O)c1ccccc1C(=O)O,24.1*,69.3*,-16.5%,-1.6%,-3.1%,4.6%
COc1ccc(CCCC(=O)Nc2ccccc2F)cc1,21.1*,108.6*,-6.2%,2.7%,-0.6%,-0.2%
CCCCOC(=O)Nc1ccc(N2CCCCC2)cc1,42.8*,93.6,9.1%,-18.9%,-16.9%,0.0%
SMILES,Cycloheximide cs,Shiga inhibitor,LmPK inh,TbPYK inhibitor,FBPA Giardia inh,Sm TGR inh
COc1ccc(N/N=C/c2c(C(=O)O)ccc3ccccc23)cc1,22.1*,27.2*,1.1%,13.3%,-11.0%,?
CN1CC(=O)N(CC(=O)Nc2ccc(OCc3ccccc3)cc2)C1=O,nt,nt,nt,0.5%,nt,nt
C=CC1=C(C(=O)O)N2C(=O)[C@@H](NC(=O)C(N=O)c3csc(N)n3)[C@H]2SC1 (some centres not stated),3.4,-3.5,nt,-6.8%,15.8µM*,nt
CCc1ccccc1NC(=O)[C@@H](c1ccccc1)N1Cc2ccccc2C1=O,nt,nt,nt,-4.3%,nt,3.1%
CCOc1cc(CNC(=O)Cn2ncn3c(cc4cc(F)ccc43)c2=O)cc(OCC)c1OCC,nt,nt,nt,3.1%,nt,9.8%
Cc1ccc2c(c1)c1nnc(SCC(=O)N3CCCc4ccccc43)nc1n2CC(=O)O,32.1*,76.2*,4.47µM*,1.6%,-3.9%,-1.6%
Cc1ccc(CNc2ncnc3onc(-c4ccc(F)cc4)c23)cc1,nt,nt,nt,-0.8%,nt,-7.1%
C/C(=N/NC(=O)c1cn(-c2cccc(C)n2)cn1)c1ccc(C)cc1,5.9,7.8,-5.6%,-2.9%,-0.1%,2.3%
COc1ccc(-c2nc3cnc(N4CCN(C)CC4)nc3n(-c3ccc(OC)cc3)c2=O)cc1,nt,nt,nt,nt,-22.0%,nt
O=C(Cn1cc(S(=O)(=O)N2CCCC2)c(S(=O)(=O)N2CCCC2)c1)NCc1ccco1,1.5,-10.4,5.4%,-4.0%,nt,?
Cc1ccccc1C(=O)N=c1sccn1C,12.8*,46.0,3.4%,-1.1%,1.4%,-7.9%
COc1ccc(N(CC(=O)NCCSc2ccccn2)S(C)(=O)=O)cc1,-2.5,-3.8,-1.5%,7.2%,-1.7%,-0.9%
CCOc1ccccc1CNS(=O)(=O)c1ccc(-c2coc(C)n2)cc1,nt,nt,nt,-1.2%,nt,0.2%
CC(C)(C)c1nnc(NC(=O)Nc2ccc(Cl)cc2)s1,15.2,29.0*,1.0%,-13.6%,-0.7%,-19.7%
Cc1cc(NC(=O)c2ccccc2)n(C)n1,-1.4,-6.8,9.2%,-5.1%,-10.8%,5.0%
O=C1Nc2cc(S(=O)(=O)N3CCCC3)ccc2N2CCCC12 (configuration not stated),3.7,-11.7,1.3%,-10.8%,0.6%,12.6µM*
CCN(C(=O)c1ccco1)C1C2CC3CC(C2)CC1C3 (configuration not stated),-4.1,-4.5,-2.1%,1.9%,nt,0.0%
CC(O)c1nc2ccccc2n1Cc1nnc(-c2ccc(Cl)cc2)o1 (configuration not stated),21.4*,28.4,-1.1%,4.3%,2.2%,-1.4%
CCOc1ccc(NC(=O)CN2CCSc3ccc(S(=O)(=O)N4CCCC4)cc32)cc1,nt,nt,nt,-3.6%,nt,3.2%
O=c1c2c(nc3cc(-c4cccc(F)c4)[nH]n13)CCC2,50.7*,94.8*,-21.1%,-5.4%,-9.3%,0.7%
COc1ccccc1CNC(=O)C1CCC(CNS(=O)(=O)c2ccc(F)cc2)CC1 (configuration not stated),-1.7,3.2,-0.3%,-9.9%,6.5%,1.9%
O=C(NCCC1=CCCCC1)c1cnccn1,20.4*,41.6,1.5%,-6.0%,-0.5%,0.0%
COc1ccc(-c2c(-c3cc(OC)c(OC)c(OC)c3)noc2C)cn1,6.5,18.9,0.6%,-2.8%,8.5%,0.4%
NC(=S)Nc1cnc2ccccc2c1,26.9*,55.5*,2.8%,-4.8%,-5.8%,-5.4%
C#CCNc1c2c(nc3ncnn13)CC(C)CC2 (configuration not stated),-3.3,1.1,-5.8%,-2.1%,-0.8%,22.4µM*
